In PubChem BioAssay (EPA / NIEHS):
Values joined by “and” are separate entries in the source; they are usually repeats but may differ in a detail not shown here. Equal entries are not always repeated. Active and inactive are the calls of the source. Rule for the calls: active = hit-call score of the fitted dose curve at least 0.9, where 1 is the maximum; inactive = score below 0.9.

Assay: CCTE_Shafer_MEA_dev_burst_duration_mean: CCTE's Neural Network Formation Assay for Mean Burst Duration, Shafer Lab (AID 2284045);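 for AC50: curve fitted for loss meaning shorter burst duration than DMSO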
Protocol: CCTE_Shafer_MEA_dev assay is conducted using Axion Biosystems 48 well microelectrode array (MEA) plates and Maestro recording system. Each well of the MEA plate contains a grid of 16 microelectrodes embedded in the culture surface. Electrically active cells, such as neurons, can be cultured over the electrodes, and electrical activity in these cells can be recorded extracellularly. The spontaneous firing of neurons is captured from each electrode on a microsecond timescale providing both temporally and spatially precise data. […] The CCTE_Shafer_MEA_dev assay uses primary cultures of rat cortical neurons. Recordings are made on days post-plating 5, 7, 9 and 12. As these cultures mature over time, neural networks develop functional activity and form cohesive networks in which electrical activity can be highly coordinated. CCTE_Shafer_MEA_dev_burst_duration_mean is 1 of 19 assay components of the CCTE_Shafer_MEA_dev assay. It measures the average time interval from the first spike (action potential firing) to the last spike in a singe-electrode burst (temporally-clustered group of spikes) during a recording in a microelectrode array (MEA) using Axion Biosystems Maestro 768 channel amplifier with the AxIS adaptive spike detector. The mean burst duration is averaged across the actively bursting electrodes to report a well-mean value. To collapse across multiple recordings made on days post-plating 5, 7, 9 and 12, the trapezoidal area-under-the-curve of the component is calculated.Data from the assay component CCTE_Shafer_MEA_dev_burst_duration_mean was analyzed into 1 assay endpoint. This assay endpoint, CCTE_Shafer_MEA_dev_burst_duration_mean, was analyzed in the negative analysis fitting direction relative to DMSO as the negative control and baseline of activity. Using a type of functional reporter, gain or loss-of-signal activity can be used to understand electrical activity.
On the day prior to culture, each well was coated thoroughly with 150 uL of 0.05% polyethyleneimine (PEI, Sigma Cat P3143) in 50 mM HEPES (Sigma Cat H7523) at a pH of 8. The plate was incubated at 37C for one hour. PEI was rinsed out with 500 uL of sterile water three times. Plates were stored at 4C until the day of culture. This culture was plated at a seeding density of 1.5 x 10^5 cells/well on a 48-well MEA plate, prepared as described above. Cells were administered via a 25 uL media/laminin ([…]; Sigma Cat L2020-1MG) drop directly onto the microelectrode array, as adding the cells with the laminin results in better attachment than pre-coating with laminin. After 2 hours, an additional 475 uL of cortical media was added and the cells returned to the incubator. Exposure starts at day 0 of plating and is continued over twelve days of network development until the experiment is terminated. Cells are fed with fresh medium on DIV 5 and 9, following the recordings on those days. The entire volume of media in the well is exchanged and any vehicle or compound treatment is renewed. Complete details are found in OP-NHEERL/ISTD/SBB/TJS/2015-03-r0 (available on request, email shafer.tim@epa.gov). Measurement of the electrical activity is non-invasive, and recordings can be made from the same plate over multiple different days of the culture. In cortical neurons, this allows for the measurement of extracellular action potentials over the period during which networks form in the MEA plate.

Compound	outcome	AC50
Cn1cc[nH]c1=S	inactive	–
CCN(CC)C(=S)SSC(=S)N(CC)CC	–	103 nM (active) and 38.3 nM (active)
O=C(Cl)C(F)(F)C(F)(F)C(F)(F)C(=O)Cl	inactive	–
COc1cc2c(c(OC)c1OC)-c1ccc(OC)c(=O)cc1[C@@H](NC(C)=O)CC2	–	6.51 nM (active)
NCC(F)(F)C(F)(F)C(F)(F)C(F)(F)F	inactive	–
OC(Cn1cncn1)(Cn1cncn1)c1ccc(F)cc1F	inactive	–
Nc1ccn([C@@H]2O[C@H](CO)[C@@H](O)[C@@H]2O)c(=O)n1	–	248 nM (active) and 1.85 µM (active)
c1ccc2cc3ccccc3cc2c1	inactive	–
CCOc1ccc2[nH]cc(C(=O)NCc3ccccc3)c(=O)c2n1	inactive	–
NNC(=O)c1ccncc1	inactive	–
OCCC(F)(F)C(F)(F)C(F)(F)C(F)(F)F	inactive	–
c1ccc2c(c1)-c1cccc3c1c-2cc1ccccc13	inactive	–
NC(=O)N1c2ccccc2C=Cc2ccccc21	inactive	–
OC(O)(C(F)C(O)(O)C(F)(F)F)C(F)(F)F	inactive	–
FC(F)(F)C(F)(F)C(F)(F)C(F)(F)C(F)(F)C(F)(F)I	inactive	–
CCCC(CCC)C(=O)O	inactive	–
FC(F)(F)COC(OCC(F)(F)F)OCC(F)(F)F	inactive	–
CC[C@H](C)C(=O)O[C@H]1C[C@H](O)C=C2C=C[C@H](C)[C@H](CC[C@@H](O)C[C@@H](O)CC(=O)O)[C@H]21	inactive	–
